Several values for one entry are separate records, joined by “and”; a condition that tells them apart may be missing. Equal values may be shown once. Results filed as inconclusive are left out. Activity calls are given as the source filed them. Unless noted, calls come from the whole dose curve; as a rule, active = well fitted curve in the direction sought with a large enough effect; inconclusive = small, poorly fitted or top-dose-only effect, or another doubt; inactive = no such curve, though single readings can be large; an effect the other way counts as inactive or inconclusive.
What was measured:
[1] = molecular target: Peroxisome proliferator-activated receptor alpha (Homo sapiens) (UniProt Q07869); test: qHTS assay for small molecule agonists of the peroxisome proliferator-activated receptor alpha (PPARalpha) signaling pathway (AID 651778); settings: PathHunter PPARalpha complementation, chemiluminescence, 6 h; max response: stronger effect = higher value; note: % of control where 0% means no effect
Peroxisome proliferator-activated receptor alpha (Homo sapiens), sequence (Q07869 whole entry, looked up): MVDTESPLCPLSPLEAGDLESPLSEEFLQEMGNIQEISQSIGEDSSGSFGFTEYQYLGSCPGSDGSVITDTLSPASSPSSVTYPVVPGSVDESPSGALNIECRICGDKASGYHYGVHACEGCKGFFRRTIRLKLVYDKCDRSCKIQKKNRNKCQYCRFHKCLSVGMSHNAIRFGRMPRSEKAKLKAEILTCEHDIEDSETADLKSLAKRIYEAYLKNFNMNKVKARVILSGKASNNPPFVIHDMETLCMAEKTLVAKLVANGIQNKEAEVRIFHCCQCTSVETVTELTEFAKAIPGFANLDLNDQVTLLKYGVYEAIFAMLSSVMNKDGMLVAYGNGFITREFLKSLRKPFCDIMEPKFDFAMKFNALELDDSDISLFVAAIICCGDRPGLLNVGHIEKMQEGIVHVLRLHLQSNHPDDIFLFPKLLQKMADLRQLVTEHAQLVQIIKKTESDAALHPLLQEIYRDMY
Method in brief: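 Cells plated at 2,000/well and held overnight at 37 C, 5% CO2, then compound added by pin tool for 6 hr; after PathHunter detection reagent and 60 min at room temperature, chemiluminescence from enzyme complementation was read.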

[2] = qHTS assay for small molecule agonists of the antioxidant response element (ARE) signaling pathway measured by Nrf2-dependant transcriptional activity (AID 720636; active = well fitted curve in the direction sought with a large enough effect in the repeat runs; an effect the other way counts as inactive or inconclusive; note: % of control where 0% means no effect)
Method in brief: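 ARE-luc HepG2 cells carrying an Nrf2-responsive luciferase reporter, in medium with 1% dialyzed FBS, exposed to compound for 16 hr at 37 C, 5% CO2. Luminescence read 30 min after ONE-Glo addition.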

[3] = qHTS assay for small molecule agonists of the antioxidant response element (ARE) signaling pathway measured by Nrf2-dependant transcriptional activity - cell viability counter screen (AID 720653; active = well fitted curve in the direction sought with a large enough effect in the repeat runs; an effect the other way counts as inactive or inconclusive; note: % is set by controls: 0 for no effect and ±100 for the full control effect); settings: ARE-bla HepG2 viability, CellTiter-Glo ATP luminescence, 16 h; stronger effect = lower value
Method in brief: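 ARE-bla HepG2 cells (2,000/well) rested 5 hrs at 37C/5% CO2, then exposed to compounds in DMSO for 16 hrs. Viability was read in the same wells as intracellular ATP by luminescence, 30 min at room temperature after reagent addition.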

[4] = qHTS Assay for Identifying Gametocytocidal Compounds (AID 743244); note: potency is the fitted concentration of half-maximal effect;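 for max response: % is set by controls: 0 for no effect and ±100 for the full control effect; actives lower the fluorescent signal which means gametocytes are killed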; settings: P. falciparum 3D7 stage III-V gametocytes, alamarBlue, 72 h; max response: stronger effect = lower value
Method in brief: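 In this qHTS viability screen, late-stage 3D7 gametocytes are incubated with compound for 72 h, then with alamarBlue for 24 h; reduced resorufin fluorescence marks killing.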

[5] = qHTS assay for cell viability of HEK293 cells (AID 743288); settings: ATP luminescence (CellTiter-Glo), 18 h, stronger effect = lower value; note: % is set by controls: 0 for no effect and ±100 for the full control effect; nearly all actives have a fitted effect of over 50% in size
Method in brief: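 After 18 h compound exposure at 37 C, parental HEK293 cells (2,000/well) are lysed with CellTiter-Glo and luminescence is read following 30 min at room temperature.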

[6] = qHTS assay for cell viability of the p53RE-bla HCT-116 cell line (AID 743292); note: % is set by controls: 0 for no effect and ±100 for the full control effect; nearly all actives have a fitted effect of over 55% in size
Method in brief: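 CellSensor p53RE-bla HCT-116 cells (4,000/well) pre-incubated 5 h at 37 C, then exposed to compounds in DMSO for 16 h at 37 C. Viability read as ATP content by CellTiter-Glo luminescence after 30 min at room temperature.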

[7] = qHTS for compounds that reverse cellular toxicity of Amyloid beta (A-beta) peptide in yeast: LOPAC Validation Assay (AID 720559);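 note: plate controls were DMSO for no effect and equimolar ferric chloride plus clioquinol rescue for full effect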
Method in brief: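 Yeast cells expressing toxic A-beta were combined with pinned compounds in growth medium and incubated 48 hr at 30 C. Growth was read as absorbance at 600 nm and normalized to DMSO and to an equimolar FeCl3/clioquinol positive control.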

[8] = qHTS for Activators of Parkin Expression: LOPAC Validation Assay (FLuc Reporter) (AID 720573;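 note: 0% = DMSO and 100% = positive control compounds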)
Method in brief: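 Neuronal cell line stably carrying FLuc/NLuc coincidence reporter under Parkin promoter; cells plated 24 h, then compounds added in 7-point dose response for 24 h at 37 C. FLuc luminescence read; normalized to DMSO and positive control (100%).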

[9] = molecular target: T1, Hexokinase-4 (Homo sapiens) + Glucokinase regulatory protein (Homo sapiens) (UniProt P35557+Q14397); test: qHTS assay for inhibitors of recombinant human GCK-GKRP interaction: Diaphorase-coupled assay (AID 743205)
T1 sequence (P35557 whole entry, looked up): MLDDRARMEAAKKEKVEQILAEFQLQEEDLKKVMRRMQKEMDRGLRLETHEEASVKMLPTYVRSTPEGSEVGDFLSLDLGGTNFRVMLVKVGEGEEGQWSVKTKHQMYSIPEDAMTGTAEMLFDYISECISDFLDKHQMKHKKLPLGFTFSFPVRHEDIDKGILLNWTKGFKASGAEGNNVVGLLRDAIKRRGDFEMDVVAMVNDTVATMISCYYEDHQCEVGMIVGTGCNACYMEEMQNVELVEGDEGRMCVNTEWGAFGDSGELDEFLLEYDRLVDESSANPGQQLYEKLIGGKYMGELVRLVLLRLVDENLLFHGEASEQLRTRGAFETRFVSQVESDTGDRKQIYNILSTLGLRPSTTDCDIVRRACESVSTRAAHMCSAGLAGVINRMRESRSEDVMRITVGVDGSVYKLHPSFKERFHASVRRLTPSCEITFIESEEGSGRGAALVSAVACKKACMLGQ
T1 sequence (Q14397 whole entry, looked up): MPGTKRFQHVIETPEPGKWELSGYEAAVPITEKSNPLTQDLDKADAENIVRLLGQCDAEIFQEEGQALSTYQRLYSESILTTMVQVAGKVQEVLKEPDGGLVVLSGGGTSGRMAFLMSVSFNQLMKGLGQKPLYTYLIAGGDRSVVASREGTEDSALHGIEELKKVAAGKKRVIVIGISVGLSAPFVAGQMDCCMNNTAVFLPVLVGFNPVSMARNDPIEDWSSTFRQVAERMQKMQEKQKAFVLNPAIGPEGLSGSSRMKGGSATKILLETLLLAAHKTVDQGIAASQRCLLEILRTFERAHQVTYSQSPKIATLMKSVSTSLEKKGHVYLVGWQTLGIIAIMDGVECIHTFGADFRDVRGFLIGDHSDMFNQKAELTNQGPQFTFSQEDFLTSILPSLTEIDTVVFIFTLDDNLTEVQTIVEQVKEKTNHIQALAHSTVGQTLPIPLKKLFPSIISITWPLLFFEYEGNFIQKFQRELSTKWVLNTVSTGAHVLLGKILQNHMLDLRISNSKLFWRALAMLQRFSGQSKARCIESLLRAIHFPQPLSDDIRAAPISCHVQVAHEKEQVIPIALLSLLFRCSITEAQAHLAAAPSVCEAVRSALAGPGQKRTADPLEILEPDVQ
Method in brief: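 GST-GCK (10 nM) with FLAG-GKRP (10 nM), 5 mM glucose and 0.4 mM ATP in pH 7.6 Hepes; compounds preincubated 20 min with substrate. G6PDH/diaphorase coupling converts resazurin to resorufin, read kinetically (ex 525/em 590 nm) for 30 min.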

[10] = molecular target: T1, Hexokinase-4 (Homo sapiens) + Glucokinase regulatory protein (Homo sapiens); test: qHTS assay for inhibitors of recombinant human GCK-GKRP interaction: ADP-Glo assay (AID 743206);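 note: plate controls were DMSO plus enzyme for no effect and no enzyme for full effect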
Method in brief: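 Pin-transferred compounds meet a 15 nM GST-GCK/15 nM FLAG-GKRP/2 uM S6P mix (dispense concentrations). ATP is then added to 0.4 mM final with 5 mM glucose, and the reaction runs 60 min at room temperature. ADP is quantified luminescently.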

[11] = qHTS assay for small molecule disruptors of the mitochondrial membrane potential - 5 hr assay (AID 651755; calls by dose curve; note: nearly all actives have a fitted effect of over 40% in size; note: potency is the fitted concentration of half-maximal effect)
Method in brief: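 Seed HepG2 overnight, add compound, incubate 5 hr at 37C and 5% CO2, stain 30 min with Mito-MPS, then measure monomer (490/535 nm) and aggregate (540/590 nm) fluorescence.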

[12] = molecular target: Nuclear receptor ROR-gamma (Homo sapiens) (UniProt P51449); test: qHTS assay for small molecule antagonists of the retinoid-related orphan receptor gamma (ROR-gamma) signaling pathway (AID 651802); note: potency is the fitted concentration of half-maximal effect; nearly all actives have a fitted effect of over 60% in size
Nuclear receptor ROR-gamma (Homo sapiens), sequence (P51449 whole entry, looked up): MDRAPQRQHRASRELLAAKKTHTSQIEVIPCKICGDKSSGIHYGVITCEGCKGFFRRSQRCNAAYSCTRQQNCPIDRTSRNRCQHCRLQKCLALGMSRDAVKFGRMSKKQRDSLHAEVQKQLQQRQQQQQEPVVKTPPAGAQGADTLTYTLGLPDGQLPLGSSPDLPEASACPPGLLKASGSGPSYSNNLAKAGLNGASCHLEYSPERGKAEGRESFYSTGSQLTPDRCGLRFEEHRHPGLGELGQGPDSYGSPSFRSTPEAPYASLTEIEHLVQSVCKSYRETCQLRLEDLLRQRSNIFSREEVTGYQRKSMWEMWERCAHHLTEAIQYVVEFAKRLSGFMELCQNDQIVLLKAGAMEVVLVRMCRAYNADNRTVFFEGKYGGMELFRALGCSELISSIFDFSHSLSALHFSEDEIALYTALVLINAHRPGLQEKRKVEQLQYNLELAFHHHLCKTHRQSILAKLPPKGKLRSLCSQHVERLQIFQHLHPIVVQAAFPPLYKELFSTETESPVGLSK
Method in brief: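 Doxycycline-induced reporter activity in engineered CHO cells (TET-inducible ROR, RORE-LUC) was measured by luminescence after 16hr compound exposure at 37C.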

[13] = molecular target: Tumor necrosis factor (Homo sapiens) (UniProt P01375); test: qHTS assay to identify small molecules that stimulate Tumor Necrosis Factor-alpha (TNF-alpha) secretion (AID 651757; active = well fitted curve in the direction sought with a large enough effect in the signal ratio; the % refers to the signal ratio; note: 0% is about no effect)
Tumor necrosis factor (Homo sapiens), sequence (P01375 whole entry, looked up): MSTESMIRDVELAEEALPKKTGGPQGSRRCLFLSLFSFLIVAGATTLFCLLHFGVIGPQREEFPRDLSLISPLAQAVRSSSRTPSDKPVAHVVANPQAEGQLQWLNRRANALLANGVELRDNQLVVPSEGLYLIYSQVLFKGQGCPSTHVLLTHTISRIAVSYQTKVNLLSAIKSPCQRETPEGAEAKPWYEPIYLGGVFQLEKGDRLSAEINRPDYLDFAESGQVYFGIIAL
Method in brief: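 Using 3000 THP-1 cells per well, compounds and controls were applied for 17 hrs at 37 C. Detection followed with two labeled anti-TNF-alpha antibodies (cryptate donor, XL665 acceptor) for 3 hr at room temperature, measured by TR-FRET.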

[14] = molecular target: Tyrosine-protein kinase Yes (Homo sapiens) (UniProt P07947); test: qHTS for small molecule inhibitors of Yes1 kinase: Primary Screen (AID 686947);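 note: plate controls were DMSO with enzyme for no effect and no-enzyme DMSO wells for full effect; nearly all actives have a fitted effect of over 60% in size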
Tyrosine-protein kinase Yes (Homo sapiens), sequence (P07947 whole entry, looked up): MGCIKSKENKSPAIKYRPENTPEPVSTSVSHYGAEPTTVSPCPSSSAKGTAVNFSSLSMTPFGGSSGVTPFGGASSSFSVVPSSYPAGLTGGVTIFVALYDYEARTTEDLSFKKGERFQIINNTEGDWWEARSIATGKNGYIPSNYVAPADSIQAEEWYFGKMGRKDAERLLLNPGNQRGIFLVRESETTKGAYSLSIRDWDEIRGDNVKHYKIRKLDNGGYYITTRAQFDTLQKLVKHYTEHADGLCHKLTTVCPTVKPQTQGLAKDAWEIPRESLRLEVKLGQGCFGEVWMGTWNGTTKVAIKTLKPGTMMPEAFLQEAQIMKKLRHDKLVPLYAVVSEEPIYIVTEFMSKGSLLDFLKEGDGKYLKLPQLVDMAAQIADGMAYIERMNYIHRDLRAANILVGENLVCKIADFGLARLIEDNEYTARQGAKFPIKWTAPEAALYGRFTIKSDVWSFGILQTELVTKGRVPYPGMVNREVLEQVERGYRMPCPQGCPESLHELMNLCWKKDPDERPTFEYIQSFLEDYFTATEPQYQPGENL
Method in brief: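 In this qHTS format, inhibition is expressed relative to DMSO controls with enzyme (maximum) and without enzyme (minimum). The 60 min room-temperature reaction uses 0.1 mM ATP, with ADP detected by luminescence.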

[15] = qHTS for small molecule inhibitors of Yes1 kinase: Counter Assay (AID 686950);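 note: no kinase present so only ADP-Glo detection of a fixed ADP amount is tested; luminescence from ADP-Glo reporting ADP in a fixed ATP and ADP mixture; 0% = DMSO wells with ATP plus ADP and -100% = ATP-only wells without ADP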
Method in brief: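 Measuring interference with ADP-Glo, the assay ran 60 min at room temperature on an ATP/ADP mix lacking enzyme. Values were normalized to ATP-plus-ADP (maximum) and ATP-only (minimum) DMSO controls.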

[16] = qHTS profiling for inhibitors of Plasmodium falciparum (3D7) proliferation (AID 743322);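 note: infected erythrocytes exposed to compound for 72 h before lysis; 100% = DMSO vehicle wells and 0% = 0.29 µM artemisinin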; settings: P. falciparum 3D7 proliferation; at 28.7 µM (top of the series) unless noted
Method in brief: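 Parasite DNA was quantified by SYBR Green I fluorescence (ex 485, em 535 nm) after overnight lysis in saponin/Triton buffer at room temperature. Cultures at 0.3% parasitemia and 2.5% hematocrit were first exposed to compound for 72 h at 37 C; signals were normalised to artemisinin (0.29 uM) and vehicle wells.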

[17] = qHTS profiling for inhibitors of Plasmodium falciparum (DD2) proliferation (AID 743323; call rule not given here); settings: lower = more inhibition; at 28.7 µM (top of the series) unless noted
Method in brief: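 P. falciparum Dd2-infected erythrocytes (0.3% parasitemia, 2.5% hematocrit) exposed 72 h at 37 C, 5% CO2. Lysis with SYBR Green, overnight at room temperature, fluorescence 485/535 nm; normalized to 0.29 uM artemisinin and DMSO.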

[18] = qHTS profiling for inhibitors of Plasmodium falciparum (HB3) proliferation (AID 743324); settings: Plasmodium falciparum HB3 blood-stage proliferation; at 28.7 µM (top of the series) unless noted;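 note: 100% = DMSO vehicle wells and 0% = artemisinin-treated control wells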
Method in brief: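 SYBR Green fluorescence (485 ex/535 em) of lysed cultures, incubated overnight at room temperature in the dark, quantifies parasite DNA. Infected erythrocytes at 0.3% parasitemia and 2.5% hematocrit were exposed 72 h; values normalized to DMSO and 0.29 uM artemisinin controls.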

[19] = qHTS assay for small molecule antagonists of the retinoid-related orphan receptor gamma (ROR-gamma) signaling pathway - cell viability counter screen (AID 720652; active = well fitted curve in the direction sought with a large enough effect in the repeat runs; an effect the other way counts as inactive or inconclusive;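 note: potency is the fitted concentration of half-maximal effect; compound exposure lasted 16 hr before ATP read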)
Method in brief: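 ATP-based viability readout in the ROR-gamma reporter CHO cells after 16 hr compound exposure under doxycycline induction.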

C[C@H]1C[C@H]2[C@@H]3CCC4=CC(=O)C=C[C@]4(C)[C@@]3(Cl)[C@@H](O)C[C@]2(C)[C@@]1(O)C(=O)CO
inactive: max response [1] 3.36% | Potency [2] | max response [3] -20.4% | max response [4] 3.92% | max response [5] -18.8% | outcome [6]

CNCCC=C1c2ccccc2CCc2ccccc21
inactive: outcome [7] | outcome [8] | outcome [9] | outcome [10]

CCCC1O[C@@H]2C[C@H]3[C@@H]4CCC5=CC(=O)C=C[C@]5(C)[C@H]4[C@@H](O)C[C@]3(C)[C@]2(C(=O)CO)O1 (stereo partly specified)
inactive: outcome [7] | outcome [8] | outcome [9] | outcome [10] | max response [4] -5.95% and 18.2%

Oc1ccc(O)cc1
active: Potency [12] 10.6 µM
inactive: Potency [11] | max response [1] -2.94% | outcome [7] | outcome [8] | max response [3] -23.3% | outcome [9] | outcome [10] | max response [5] -28.2%

CCCCCCc1ccc(O)cc1O
active: Potency [11] 37.6 µM
inactive: outcome [13] | max response [1] -0.464% and 3.82% | Potency [2] | max response [3] -0.701% and 2.74% | max response [4] 3.3% | max response [5] -5.8% and 9.71% | outcome [6]

CC(C)C[C@H]1C(=O)N2CCC[C@H]2[C@]2(O)O[C@](NC(=O)[C@@H]3C=C4c5cccc6[nH]c(Br)c(c56)C[C@H]4N(C)C3)(C(C)C)C(=O)N12
inactive: outcome [7] | outcome [8] | outcome [9] | outcome [10]

Nc1ccn([C@@H]2O[C@H](CO)[C@@H](O)C2(F)F)c(=O)n1
1.07% [at 57.5 µM]: activity, percent of control [17]
-1.17% [at 57.5 µM]: remaining parasite growth % (stronger effect = lower value) [16]
0.276% [at 57.5 µM]: remaining proliferation (% of control), lower = more inhibition [18]
inactive: outcome [14] | outcome [15] | max response [4] 15.6% and -5%

CN(C)C(=S)SC(=S)N(C)C
inactive: max response [1] 0.0294% | Potency [2] | max response [3] 4.33% | outcome [6]

NC(=NCCCCCCN=C(N)/N=C(\N)Nc1ccc(Cl)cc1)/N=C(\N)Nc1ccc(Cl)cc1
active: Potency [12] 26.6 µM | Potency [19] 42.2 µM | Potency [4] 7.08 µM
inactive: outcome [13] | max response [1] 3.51% and 6.34% and -1.99% | Potency [2] | max response [3] -4.14% | max response [5] -23.7% and -11.7% and -27.9%

C[C@]12CC[C@@H]3c4ccc(O)cc4CC[C@H]3[C@@H]1CC[C@@H]2O
inactive: outcome [13] | max response [1] 0.86% | outcome [7] | outcome [8] | Potency [2] | max response [3] -2.14% | outcome [9] | outcome [10] | max response [4] 23.5% and 41.3% | max response [5] -9.32% | outcome [6]
active: Potency [12] 33.5 µM
